Results on 37 compounds are retold here after PubChem BioAssay AID1259245 (Vanderbilt High Throughput Screening Facility, 2017).

The campaign covered roughly 40,000 compounds. About 1,400 (3.5%) were called active. The sample holds actives, similar compounds and a random draw of the others, so the mix is not that of the screen.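 Rule for the calls: active = any of four per-well response measures lying three or more SD from its plate-wide compound average, in either direction; inactive = the rest, inconclusive results apart.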

Voltage-dependent calcium channel gamma-2 subunit (Mus musculus) + Glutamate receptor 2 (Rattus norvegicus), sequence (O88602 whole entry, looked up): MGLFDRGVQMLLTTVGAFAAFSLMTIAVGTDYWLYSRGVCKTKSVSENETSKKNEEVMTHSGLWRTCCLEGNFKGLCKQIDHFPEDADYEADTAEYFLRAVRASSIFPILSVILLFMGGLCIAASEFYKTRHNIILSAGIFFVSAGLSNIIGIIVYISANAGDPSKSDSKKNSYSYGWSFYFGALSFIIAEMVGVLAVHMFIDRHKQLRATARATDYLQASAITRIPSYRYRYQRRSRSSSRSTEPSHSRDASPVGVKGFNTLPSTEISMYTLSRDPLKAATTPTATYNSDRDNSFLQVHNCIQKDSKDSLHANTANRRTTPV
Voltage-dependent calcium channel gamma-2 subunit (Mus musculus) + Glutamate receptor 2 (Rattus norvegicus), sequence (P19491 whole entry, looked up): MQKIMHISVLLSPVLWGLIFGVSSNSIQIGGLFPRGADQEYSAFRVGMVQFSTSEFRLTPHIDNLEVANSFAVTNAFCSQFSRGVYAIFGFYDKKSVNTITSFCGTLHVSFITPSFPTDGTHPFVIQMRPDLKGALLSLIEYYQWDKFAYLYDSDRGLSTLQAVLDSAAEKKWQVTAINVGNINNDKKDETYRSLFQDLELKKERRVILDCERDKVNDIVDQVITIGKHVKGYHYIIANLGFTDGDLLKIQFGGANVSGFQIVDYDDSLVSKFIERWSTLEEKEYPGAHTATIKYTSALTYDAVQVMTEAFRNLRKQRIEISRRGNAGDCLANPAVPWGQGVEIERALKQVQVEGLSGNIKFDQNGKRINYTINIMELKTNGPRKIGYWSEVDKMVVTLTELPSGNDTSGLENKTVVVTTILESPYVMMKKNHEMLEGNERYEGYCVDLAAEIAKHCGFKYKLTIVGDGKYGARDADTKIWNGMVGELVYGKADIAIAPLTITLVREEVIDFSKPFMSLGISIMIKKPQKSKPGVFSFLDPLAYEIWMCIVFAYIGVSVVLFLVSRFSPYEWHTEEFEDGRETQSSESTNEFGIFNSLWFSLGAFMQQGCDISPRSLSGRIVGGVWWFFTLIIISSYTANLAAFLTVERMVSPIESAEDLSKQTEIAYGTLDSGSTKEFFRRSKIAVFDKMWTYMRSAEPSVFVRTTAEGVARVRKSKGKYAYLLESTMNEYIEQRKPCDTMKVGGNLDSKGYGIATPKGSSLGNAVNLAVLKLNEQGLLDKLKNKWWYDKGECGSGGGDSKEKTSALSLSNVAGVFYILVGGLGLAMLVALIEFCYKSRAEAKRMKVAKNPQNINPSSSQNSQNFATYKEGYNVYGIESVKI

This experiment concerns the target Voltage-dependent calcium channel gamma-2 subunit (Mus musculus) + Glutamate receptor 2 (Rattus norvegicus) (UniProt O88602+P19491). Briefly: AMPAR-TARP gamma-2 complex positive or negative modulation – cell-based, membrane potential dye, primary screen (AID 1259245). The conditions noted are these: HEK293 GluA2+stargazin, membrane potential dye (FDSS), glutamate EC50, at 30 µM, hits were called plate by plate, in both directions; compound max-min signal: compound-alone response (agonism); glutamate slope, % of max: measured here: glutamate response slope, % max.
Turning to `Cn1nnc2c(N3CCN(C(=O)c4cc5ccccc5o4)CC3)ncnc21`, the compound max-min signal is 0.0567; the glutamate response, % of max is 24.9% (inactive); the glutamate slope, % of max came to 41.7%.

For the compound `O=C(Nc1ccc([N+](=O)[O-])cc1Br)c1ccncc1`, the compound max-min signal is 0.216; the glutamate response, % of max is 21.7% (active); the glutamate slope, % of max amounted to 38.8%.

For `COC(=O)c1ccc(NC(=O)Cn2c(=O)n(C(C)C)c(=O)c3nscc32)cc1`, the compound max-min signal was determined as 0.116; the glutamate response, % of max is 34.2% (inactive); the glutamate slope, % of max worked out at 56.9%.

As to `CCSc1nnc(-c2ccc(C)cc2)n1-c1ccccc1`, the compound max-min signal was 0.0317; the glutamate response, % of max is 0.366% (inactive); the glutamate slope, % of max was determined as -1.02%.

As to `O=C(CCc1ccccc1)NCC1CCN(Cc2ccsc2)CC1`, the compound max-min signal came out at 0.0535; the glutamate response, % of max is 10.8% (active); the glutamate slope, % of max is 27.6%.

Turning to `COc1cn(CC(=O)Nc2cccc(C)c2C)c(CN2CCOCC2)cc1=O`, the compound max-min signal turned out to be 0.0306; the glutamate response, % of max is 11% (inactive); the glutamate slope, % of max is 23.6%.

Regarding `O=S(=O)(/C=C/c1ccccc1)NCC#CCN1CCc2ccccc2C1`, the compound max-min signal was 0.144; the glutamate response, % of max is 41.7% (active); the glutamate slope, % of max was found to be 55.5%.

As to `CC(O)(CNC(=O)NCc1ccc(F)cc1)c1ccc(-c2ccccc2)cc1` (stereo unspecified), the compound max-min signal turned out to be 0.113; the glutamate response, % of max is 15.8% (inactive); the glutamate slope, % of max turned out to be 57.2%.

Regarding `CCOC(=O)C(CC)Sc1ccnc2c1c(=O)n(C)c(=O)n2C` (stereo unspecified), the compound max-min signal stood at 0.0572; the glutamate response, % of max is 21.5% (inactive); the glutamate slope, % of max turned out to be 49.8%.

With `Cc1noc(C2CN(S(=O)(=O)c3ccc(Cl)cc3)C2)n1`, the compound max-min signal came to 0.142; the glutamate response, % of max was 44.3% (inactive); the glutamate slope, % of max came to 70.8%.

Turning to `COCCNC(=O)Cn1cc(-c2nnc(C)o2)c2ccccc21`, the compound max-min signal was 0.0888; the glutamate response, % of max is 38.9% (inactive); the glutamate slope, % of max came to 57.5%.

As for `Cc1ccccc1C(=O)Nn1cnc2c(cnn2C(C)(C)C)c1=O`, the compound max-min signal is 0.0501; the glutamate response, % of max was 31.3% (inactive); the glutamate slope, % of max was determined as 53.1%.

As for `COc1ccc(Cl)cc1NC(=O)NCC#CCN1CCc2ccccc2C1`, the compound max-min signal is 0.108; the glutamate response, % of max was 30.6% (inactive); the glutamate slope, % of max worked out at 53.9%.

With `CCOc1ccccc1NC(=O)Cn1nc(-c2cc(C)c(C)cc2C)ccc1=O`, the compound max-min signal was found to be 0.0944; the glutamate response, % of max is 64% (inactive); the glutamate slope, % of max was 97.5%.

As to `CCOc1ccc(Nc2cc(C)nc3c4c(C)cc(C)nc4nn23)cc1`, the compound max-min signal was determined as 0.205; the glutamate response, % of max was 36.4% (inactive); the glutamate slope, % of max stood at 58.7%.

Turning to `O=S(=O)(c1ccc(F)cc1F)N1CCN(c2ccc(-c3cccs3)nn2)CC1`, the compound max-min signal was found to be 0.0403; the glutamate response, % of max was 12.3% (inactive); the glutamate slope, % of max turned out to be 30.1%.

With `COc1ccc(CCNC(=O)CCc2sc(C)nc2-c2cccs2)cc1`, the compound max-min signal was 0.0606; the glutamate response, % of max is 19.1% (inactive); the glutamate slope, % of max is 37.1%.

As for `Cc1cc(C)c2c(n1)nn1c(NCC(C)C)cc(C)nc21`, the compound max-min signal was 0.313; the glutamate response, % of max was 35.7% (active); the glutamate slope, % of max is 52.5%.

Turning to `COc1ccc(-n2nnc3c(N4CCN(C(=O)C(C)Oc5ccccc5)CC4)ncnc32)cc1` (stereo unspecified), the compound max-min signal turned out to be 0.0918; the glutamate response, % of max is 83.4% (active); the glutamate slope, % of max is 124%.

In the case of `Cc1ccc(C(=O)Nc2ccc(SCC(=O)NCc3ccc4c(c3)OCO4)nn2)cc1`, the compound max-min signal is 0.0549; the glutamate response, % of max was 27.8% (inactive); the glutamate slope, % of max amounted to 49.8%.

Regarding `CCCC(CCC)C(=O)N1CCN(c2ncnc3c2nnn3-c2ccc(OC)cc2)CC1`, the compound max-min signal turned out to be 0.0796; the glutamate response, % of max is 50.3% (inactive); the glutamate slope, % of max is 57.2%.

Take `COc1ccc(C(=O)NCCOc2ccc(-c3ccc(F)cc3)nn2)c(OC)c1`: the compound max-min signal was 0.0424; the glutamate response, % of max is 40.3% (inactive); the glutamate slope, % of max was found to be 60.6%.

`NS(=O)(=O)c1ccc(CNC(=O)Cc2csc(Nc3cccc(Cl)c3)n2)cc1`: the compound max-min signal stood at 0.171; the glutamate response, % of max was 32.8% (inactive); the glutamate slope, % of max was 56.3%.

As for `COc1ccc(NC(C)=O)cc1NC(=O)CCCn1nc(-c2ccccc2)ccc1=O`, the compound max-min signal is 0.08; the glutamate response, % of max is 33.8% (inactive); the glutamate slope, % of max worked out at 52.7%.

As for `Cc1cc([N+](=O)[O-])ccc1NC(=O)C(=O)NCc1ccncc1`, the compound max-min signal is 0.158; the glutamate response, % of max is 47.7% (inactive); the glutamate slope, % of max amounted to 65.6%.

In the case of `Cc1ccc(C(=O)CSc2nccn(-c3ccc(Cl)cc3)c2=O)c(C)c1`, the compound max-min signal stood at 0.0972; the glutamate response, % of max is 25.5% (inactive); the glutamate slope, % of max stood at 43.4%.

As to `CCCCN1CC(c2nc3ccccc3n2CCOc2ccc(C)cc2)CC1=O` (stereo unspecified), the compound max-min signal came out at 0.135; the glutamate response, % of max is 45.7% (inactive); the glutamate slope, % of max was determined as 78.7%.

As to `O=C(NCC(O)(c1ccccc1)C1CC1)c1ccccc1Br` (stereo unspecified), the compound max-min signal was found to be 0.0722; the glutamate response, % of max was 13.9% (inactive); the glutamate slope, % of max amounted to 40%.

Consider `COc1ccc(S(=O)(=O)N2CCN(c3ccc4nncn4n3)CC2)cc1C`, for which the compound max-min signal was 0.114; the glutamate response, % of max is 18.4% (inactive); the glutamate slope, % of max is 44.4%.

In the case of `CCOc1ccccc1C(=O)N1CCN(c2ccc(-c3ccccn3)nn2)CC1`, the compound max-min signal is 0.189; the glutamate response, % of max is 31.9% (active); the glutamate slope, % of max stood at 43.1%.

Take `COc1ccc(NC(=O)CSc2nccn(-c3cccc(F)c3)c2=O)cc1Cl`: the compound max-min signal turned out to be 0.114; the glutamate response, % of max was 29.6% (inactive); the glutamate slope, % of max came out at 46.8%.

For the compound `CC(O)(CNC(=O)/C=C/c1ccccc1)c1ccccc1` (stereo unspecified), the compound max-min signal stood at 0.0976; the glutamate response, % of max is 44.2% (inactive); the glutamate slope, % of max was 61.2%.

With `CSc1ccccc1NC(=O)c1nc(-c2cnccn2)no1`, the compound max-min signal worked out at 0.143; the glutamate response, % of max is 23.2% (inactive); the glutamate slope, % of max amounted to 49.2%.

For `CCOc1ccc(N2CCCn3c2nc2c3c(=O)n(CCN3CCOCC3)c(=O)n2C)cc1`, the compound max-min signal came to 0.074; the glutamate response, % of max was 10% (inactive); the glutamate slope, % of max came to 27.7%.

For `CCc1ccc(S(=O)(=O)N2CCN(c3ccc(Nc4cccc(C)n4)nn3)CC2)cc1`, the compound max-min signal was 0.366; the glutamate response, % of max was 22.6% (active); the glutamate slope, % of max was determined as 37.7%.

On to `O=C(NCc1ccc2c(c1)OCO2)c1ccc(=O)[nH]n1`, for which the compound max-min signal was found to be 0.05; the glutamate response, % of max is 25.6% (inactive); the glutamate slope, % of max was 54.3%.

As for `O=C(CCSc1ccccc1)NCC1(c2cccs2)CCOCC1`, the compound max-min signal is 0.0983; the glutamate response, % of max is 28% (inactive); the glutamate slope, % of max was found to be 50.4%.
